Mtb hypoxia inh: inhibitors of hypoxia-regulated fluorescent reporter in Mycobacterium tuberculosis; M. tuberculosis hypoxia-regulated fluorescent reporter, fluorescence; fluorescence inhibition, % (no concentration beside the values); 0.1% of 300,000 active; in the data active = fluorescence inhibition mostly above about 23%, no sharp cut-off; inactive = mostly below about 17%
UGM FP inh: inhibitors of M. tuberculosis UDP-galactopyranose mutase; P9WIQ1; inhibition, % at 10 µM; 0.06% of 320,000 active; AID 504406; purified UGM, fluorescence polarization probe displacement; in the data active = inhibition above about 10%, passing the limit was not always enough
Target sequence (P9WIQ1 whole entry, looked up): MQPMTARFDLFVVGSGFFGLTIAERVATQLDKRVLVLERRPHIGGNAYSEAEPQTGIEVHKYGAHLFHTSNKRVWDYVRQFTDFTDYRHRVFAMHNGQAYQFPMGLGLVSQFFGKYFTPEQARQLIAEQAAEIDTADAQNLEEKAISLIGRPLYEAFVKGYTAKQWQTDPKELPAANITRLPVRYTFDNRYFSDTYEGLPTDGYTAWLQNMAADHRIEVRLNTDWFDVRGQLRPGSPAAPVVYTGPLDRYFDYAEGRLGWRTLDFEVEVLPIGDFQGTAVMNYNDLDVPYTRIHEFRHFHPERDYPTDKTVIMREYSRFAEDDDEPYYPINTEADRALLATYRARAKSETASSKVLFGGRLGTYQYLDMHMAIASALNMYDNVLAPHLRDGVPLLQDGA
FBA Mtb inh: inhibits M. tuberculosis FBA enzyme; AID 588726; 2.3% of 360,000 active; P9WQA3; purified M. tuberculosis FBA, fluorescence read-out; inhibition, % at 1 µM; in the data active = inhibition above about 27%;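 also: 0% = vehicle and 100% = reference inhibitor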
FadD28 binding: M. tuberculosis FadD28 bisubstrate binding inhibition; FadD28 bisubstrate probe binding, fluorescence polarization; inhibition, % at 12.5 µM; 0.22% of 360,000 active; AID 588549; in the data active = inhibition above about 8.5%, passing the limit was not always enough
Rv3671c protease: Rv3671c (M. tuberculosis) protease inhibition; P9WHR9; inhibition, % at 5.96 µM; 0.048% of 320,000 active; AID 2606; in the data active = inhibition above about 38%;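 also: extracellular domain of Rv3671c used as enzyme; 0% = enzyme with DMSO and 100% = no enzyme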
GDH-TPI inh: GDH-TPI coupled enzyme inhibition counter-screen | AID 588335 | inhibition, % at 4.8 µM | 1.2% of 360,000 active | GDH-TPI coupled enzyme counterscreen, NADH absorbance; in the data active = inhibition above about 30%;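 also: 0% = DMSO wells and 100% = wells lacking the enzyme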
* = called active by the depositor. Most compounds without a hit are left out; they make up all but 3.5% or so of the library.

For Cn1[nH]c(-c2ccccc2)c(C=NO)c1=O the results were Mtb hypoxia inh 10.
`Nc1ccc(-c2nc3ncccc3o2)c(O)c1` gave Mtb hypoxia inh 0, UGM FP inh 0, FBA Mtb inh active, FadD28 binding -1, Rv3671c protease -1 and GDH-TPI inh 59*.
`CCS(=O)(=O)c1ncc(Cl)c(C(=O)Nc2ccc(S(=O)(=O)N3CCC(C)CC3)cc2)n1` gave UGM FP inh 2, FBA Mtb inh 1, FadD28 binding 8.9*, Rv3671c protease -128 and GDH-TPI inh 10.
Screening COc1ccc2c(C=NNc3ccc(C(=O)O)cc3)c[nH]c2c1 returned Mtb hypoxia inh 3.
`O=C(NCCNc1ccnc2cc(Cl)ccc12)c1ccccc1F` gave Mtb hypoxia inh 3, UGM FP inh 0, FBA Mtb inh 6, FadD28 binding -2, Rv3671c protease 2 and GDH-TPI inh 43*.
O=C(NN=C/C=C/c1ccccc1[N+](=O)[O-])c1cc(-c2cccnc2)nc2ccccc12 was read as Mtb hypoxia inh -5.
`O=C(c1cccc(Br)c1)N1CCN(c2ccc(N3CCOCC3)nn2)CC1` gave Mtb hypoxia inh 7, UGM FP inh 1, FBA Mtb inh 11, FadD28 binding 1, Rv3671c protease 2 and GDH-TPI inh 2.
`CC(C)(C)c1ccc(OCC(=O)NN=Cc2ccsc2)cc1` gave Mtb hypoxia inh 6.
For CCOC(=O)c1cc2c(=O)[nH]ccc2nc1C(F)(F)F the results were Mtb hypoxia inh 0, UGM FP inh -3, FBA Mtb inh 24, FadD28 binding -3, Rv3671c protease -3 and GDH-TPI inh 4.
For COc1ccccc1CCn1c(N)c(C#N)c2nc3ccccc3nc21 the results were Mtb hypoxia inh -5, UGM FP inh 1, FBA Mtb inh active, FadD28 binding -6, Rv3671c protease -39 and GDH-TPI inh 27.
Cn1c(=O)c(NC2CCCCC2)c2c3c(cccc31)C(=O)c1ccccc1-2 was read as Mtb hypoxia inh -41, FBA Mtb inh -5, FadD28 binding -1 and GDH-TPI inh -3.
Screening C(=N\Nc1nc2ccccc2s1)/c1cccs1 returned UGM FP inh -1, FBA Mtb inh 0, FadD28 binding 1, Rv3671c protease 11 and GDH-TPI inh 42*.
For CN(C)c1oc(-c2ccco2)nc1C#N the results were Mtb hypoxia inh 11, UGM FP inh 1, FBA Mtb inh 127*, FadD28 binding 0, Rv3671c protease 1 and GDH-TPI inh 16.
`COc1cc(/C=C2\SC(=O)N(CC(=O)Nc3cccc(C)c3)C2=O)ccc1OC(C)C(=O)O` (configuration not stated) gave Mtb hypoxia inh 10, UGM FP inh -1, FBA Mtb inh 0, FadD28 binding 81*, Rv3671c protease -3 and GDH-TPI inh 18.
Screening CN(C)c1ccc(/C=N\NC(=O)c2ccc(Cn3cc(Cl)cn3)cc2)cc1 returned UGM FP inh -2, FBA Mtb inh 0, FadD28 binding -1, Rv3671c protease -2 and GDH-TPI inh 35*.
For Cc1cc(O)ccc1C1(c2ccc(O)cc2C)OC(=O)c2ccccc21 the results were UGM FP inh 1, FBA Mtb inh -1, FadD28 binding -7, Rv3671c protease -10 and GDH-TPI inh 2.
`O=c1c2[nH]c3ccc(F)cc3c2ncn1Cc1ccncc1` gave Mtb hypoxia inh -9, UGM FP inh 0, FBA Mtb inh 12, FadD28 binding -2, Rv3671c protease -4 and GDH-TPI inh 23.
For CC(C)C1S/C(=N/N=C/c2ccco2)NC1=O (configuration not stated) the results were UGM FP inh 0, FBA Mtb inh -4, FadD28 binding -4, Rv3671c protease -9 and GDH-TPI inh 57*.
O=C(O)COc1ccccc1C=NNc1ccc(S(=O)(=O)Nc2ccc(Cl)cc2)cc1[N+](=O)[O-] was read as Mtb hypoxia inh 12.
O=C1C=CC(=O)C2C1C1(Cl)C(Cl)=C(Cl)C2(Cl)C1(Cl)Cl (configuration not stated) was read as Mtb hypoxia inh 13, FBA Mtb inh -3, FadD28 binding 37* and GDH-TPI inh -4.
For COC(CC(O)CC(=O)C(C)OCc1ccccc1)OC (configuration not stated) the results were Mtb hypoxia inh 10.
For CC(=NNC(=O)c1cnccn1)c1cccs1 the results were Mtb hypoxia inh 5.
For CCCCC(=O)Nc1ccc2oc(-c3cccnc3)nc2c1 the results were UGM FP inh -2, FBA Mtb inh 141*, FadD28 binding -4, Rv3671c protease 5 and GDH-TPI inh -1.
Screening O=C(Nc1cccc(Cl)c1)C1=CC=CN2CCS(=O)(=O)N=C12 returned Mtb hypoxia inh 6, UGM FP inh -2, FBA Mtb inh 0, FadD28 binding -2, Rv3671c protease -3 and GDH-TPI inh 30.
For O=C1C=CC(=O)c2c(O)c(CO)c(CO)c(O)c21 the results were FBA Mtb inh 2, FadD28 binding 18* and GDH-TPI inh 9.
For COc1cc(C=NNc2ccc(C(=O)O)cc2)ccc1O the results were Mtb hypoxia inh 1.
`Cc1cc(OCC(=O)ON=C(N)c2ccccc2)ccc1Br` gave Mtb hypoxia inh 1.
`Cn1c(=O)c2nnn(N=C(c3ccccc3)C3CC3)c2n(C)c1=O` gave Mtb hypoxia inh 7.
For O=C1NC(=O)N(c2ccccc2)C(=O)/C1=C/c1coc2ccc(O)cc2c1=O the results were Mtb hypoxia inh 13, UGM FP inh 3, FBA Mtb inh -1, FadD28 binding -1, Rv3671c protease -2 and GDH-TPI inh 31*.
Screening Cc1ccc2nc(SCC(=O)c3ccc(O)cc3O)[nH]c2c1 returned Mtb hypoxia inh -2, UGM FP inh 1, FBA Mtb inh 7, FadD28 binding -2, Rv3671c protease -24 and GDH-TPI inh 51*.

Screening results: PubChem BioAssay, several laboratories
